Compound activity: PubChem, National Center for Advancing Translational Sciences (NCATS)
hNpr1 antagonist – Natriuretic polypeptide receptor (hNpr1) antagonism - Primary qHTS. Atrial natriuretic peptide receptor 1 (Homo sapiens), P16066. Potency, µM (doses to about 46.3 µM), for inactives: at the top dose activity change, negative = inhibition, most hits filed as inhibitors. AID 1347048, 2019. HEK293 hNpr1 GloSensor cGMP, ANP-stimulated luminescence. 76,000 compounds, 1.6% hits; calls by dose curve; note: nearly all actives have a fitted effect of over 60% in size
Target sequence (P16066 whole entry, looked up): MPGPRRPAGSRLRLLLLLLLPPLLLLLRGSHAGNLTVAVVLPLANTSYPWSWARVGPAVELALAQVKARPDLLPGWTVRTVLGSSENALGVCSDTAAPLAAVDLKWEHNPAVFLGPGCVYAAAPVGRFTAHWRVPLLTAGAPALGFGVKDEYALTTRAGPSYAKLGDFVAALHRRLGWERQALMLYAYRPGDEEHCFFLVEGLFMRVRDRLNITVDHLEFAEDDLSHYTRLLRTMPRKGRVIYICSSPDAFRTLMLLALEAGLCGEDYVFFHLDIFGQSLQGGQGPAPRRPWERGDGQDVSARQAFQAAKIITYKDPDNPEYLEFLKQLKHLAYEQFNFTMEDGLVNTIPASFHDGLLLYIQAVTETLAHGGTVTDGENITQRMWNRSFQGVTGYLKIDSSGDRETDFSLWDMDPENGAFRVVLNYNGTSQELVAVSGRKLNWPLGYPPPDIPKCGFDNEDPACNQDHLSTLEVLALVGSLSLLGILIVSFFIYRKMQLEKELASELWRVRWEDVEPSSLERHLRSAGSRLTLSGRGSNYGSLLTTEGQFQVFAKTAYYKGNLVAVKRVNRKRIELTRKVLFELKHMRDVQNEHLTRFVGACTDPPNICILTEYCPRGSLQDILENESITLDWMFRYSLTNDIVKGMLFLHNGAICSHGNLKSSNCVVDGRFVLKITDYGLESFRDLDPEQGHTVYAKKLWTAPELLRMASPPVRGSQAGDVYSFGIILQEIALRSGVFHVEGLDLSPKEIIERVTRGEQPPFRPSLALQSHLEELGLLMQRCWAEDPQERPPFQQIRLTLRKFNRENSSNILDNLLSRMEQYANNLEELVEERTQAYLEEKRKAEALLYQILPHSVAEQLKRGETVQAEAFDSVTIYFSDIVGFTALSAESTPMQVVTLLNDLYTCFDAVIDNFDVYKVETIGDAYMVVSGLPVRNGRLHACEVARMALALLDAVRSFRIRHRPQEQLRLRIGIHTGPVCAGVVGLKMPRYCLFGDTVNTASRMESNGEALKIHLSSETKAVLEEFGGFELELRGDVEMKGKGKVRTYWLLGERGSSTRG
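Compound pre-incubated 30 min at room temperature on GloSensor-loaded HEK293 cells stably carrying hNpr1 and the pGS-40F cGMP biosensor. Stimulation uses hNppA at 0.1 nM final; luminescence is taken at baseline and 20 min post-agonist.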
Luciferase inh – Firefly luciferase inhibition profiling of diverse chemical library using quantitative high-throughput screening; Luciferin 4-monooxygenase (Photinus pyralis), P08659; purified P. pyralis luciferase, luminescence, biochemical; Potency, µM (top dose mostly 115 µM), hits mostly inhibitors; 76,000 compounds, 2.5% hits; AID 1347043, 2019; note: nearly all actives have a fitted effect of over 65% in size
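FLuc 10nM, D-luciferin 10uM, ATP 10uM, Mg acetate 10mM, Tris acetate pH 7.5, Tween/BSA; cpd qHTS; enzyme added last; CCD luminescence.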
HEK293 tox – Cytotoxic Profiling in HEK 293 Cell Line of Diverse Libraries Using Quantitative High-Throughput Screening; HEK 293 viability, ATP luminescence (CellTiter-Glo), 48-72 h; Potency, µM (top dose mostly 115 µM), for the others: at the highest dose activity change, negative = cytotoxicity, most hits filed as inhibitors; 94,000 compounds, 6.6% hits; AID 1345083, 2018; note: nearly all actives have a fitted effect of over 60% in size
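HEK 293 cells at 250 cells/well were exposed to compounds by pintool transfer for 48 or 72 hr at 37 degree Celsius, 5% CO2. Viability was read as ATP-coupled luminescence with CellTiter-Glo after 10 min at room temperature.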
3T3 cytotox – Cytotoxic Profiling in NIH 3T3 Cell Line of Diverse Libraries Using Quantitative High-Throughput Screening. Potency, µM (titrated, usually from 96.7 µM), for the others: at the top dose activity change, negative = cytotoxicity, most hits filed as inhibitors. NIH 3T3 viability, CellTiter-Glo ATP luminescence, 48-72 h. 94,000 compounds, 4.3% hits; note: nearly all actives have a fitted effect of over 55% in size
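Viability of NIH 3T3 cells after 48 or 72 hr compound treatment at 37 °C was assessed by CellTiter-Glo, with luminescence imaged following a 10 min room-temperature step.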
* hit, by the source's call; i = inactive; ? = inconclusive; . = not tested or not shown; [ ] = remark or other dose. Hits are enriched below; roughly 11% of the tested compounds scored in any of these assays. Unless noted, calls come from the whole dose curve; as a rule, active = well fitted curve in the direction sought with a large enough effect; inconclusive = small, poorly fitted or top-dose-only effect, or another doubt; inactive = no such curve, though single readings can be large; an effect the other way counts as inactive or inconclusive. % is set by controls: 0 for no effect and ±100 for the full control effect; potency is the fitted concentration of half-maximal effect.

SMILES	hNpr1 antagonist	Luciferase inh	HEK293 tox	3T3 cytotox
CC1(C)Cc2c(cnn2-c2ccc(F)cc2)C(NC(=O)c2cc(C3CC3)[nH]n2)C1 (stereo not drawn)	-15.3%	i	79.4µM*	?
COc1ccccc1C(=O)N1CCC2(CC1)CC(=O)Nc1ccccc1O2	-20.0%	i	44.7µM*	-11.0%
Cc1cccc(CN2CCCC3(CCN(C(=O)CCc4ccccc4C)C3)C2)c1 (stereo not drawn)	1.8%	i	89.1µM*	?
O=C([C@@H]1CCCN1Cc1cc(=O)c2cc(F)ccc2[nH]1)N1CCCCC1	0.0%	i	-10.6%	?
O=C(NCC1CC1)C1CCN(c2nccc(Nc3ccccc3Cl)n2)CC1	.	.	31.6µM*	31.6µM*
CC(C)Cc1nc(NC(=O)CC[C@H]2NC(=O)c3ccccc3NC2=O)n[nH]1	1.4%	i	3.2%	i
COc1cccc(CN2CCc3nc(C(=O)Nc4cccnc4)oc3CC2)c1	?	22.4µM*	?	?
COC(=O)c1ccccc1NC(=O)CN1C(=O)NC(c2ccc(C)cc2)C2=C1COC2=O (stereo not drawn)	2.2%	i	?	?
CC1(c2ccccc2)N(Cc2ncccn2)C(=O)OC12CCN(Cc1cccc(OC(F)(F)F)c1)CC2 (stereo not drawn)	-7.7%	i	50.1µM*	39.8µM*
CC1(C(=O)O)CCN([S+](=O)([O-])c2cc(C(F)(F)F)cc(C(F)(F)F)c2)CC1	.	.	2.9%	-3.1%
O=C(c1ccoc1)N1CCC(c2n[nH]c(=O)n2-c2ccccc2)CC1	3.5%	i	1.9%	-6.2%
COc1ccc(CN2C[C@H]3CN(Cc4ccc(Cl)cc4)CCN3C2=O)cc1	?	i	70.8µM*	?
CCn1c(CO)nnc1C1CC(NC(=O)c2[nH]c3ccc(OC)cc3c2C)C1 (stereo not drawn)	7.6%	?	-2.5%	-16.8%
O=C(NCCC1=CCCCC1)C1CCN(C(=O)c2ncn3c2COC(c2ccc(F)cc2)C3)CC1 (stereo not drawn)	-6.2%	22.4µM*	-12.6%	-23.5%
COc1cc(CN2CCCC(c3[nH]ccc3C(N)=O)C2)ccc1F (stereo not drawn)	-12.5%	i	-4.1%	-17.4%
O=S(=O)(c1ccc(F)cc1)N1CCC(Oc2ccc(-c3noc(C4CC4)n3)cc2)C1 (stereo not drawn)	?	i	28.2µM*	?
CCOc1ccc2c(n1)CCN(C(=O)Nc1ccc(CC)cc1)C2	-29.6%	?	?	?
O=C(Nc1cccc(C(F)(F)F)c1)c1nnn2c1CN(Cc1ccccc1F)C(=O)CC2	-8.4%	i	?	?
COc1ccccc1OCC(=O)c1ccc2c(c1)N(C(C)C(=O)NCCc1ccccc1)C(=O)CO2 (stereo not drawn)	6.8%	i	?	?
COCc1ccc2c(c1)c(OC(C)(C)C(=O)NCC1CCOCC1)nn2Cc1cccnc1	4.7%	i	i	39.8µM*
COc1ccc(-c2noc(CCCC(=O)N3CCC(c4nc(C5CCOCC5)no4)C3)n2)cc1OC (stereo not drawn)	-27.2%	i	?	?
CC(C)c1nc2c(c(-c3ccc(O)cc3)n1)CN(C(=O)c1ccc(F)cc1)CC2	1.9%	i	1.4%	-19.7%
O=C(c1cccc2[nH]ccc12)N1CCC(n2cc(-c3nc(-c4ccccc4)no3)nn2)C1 (stereo not drawn)	11.2µM*	?	?	?
CCc1ccc(S(=O)(=O)N2CCCN(C)c3ccccc32)cc1	-12.2%	i	?	?
CSc1ccc(NC(=O)c2cc3c(s2)CN(C2CC2)C3)cc1	11.2µM*	?	?	?
COc1ncccc1-c1cc2c(ccn2Cc2ccncc2)c(N2CCOCC2)n1	-9.2%[70.6 µM]	i	-30.0%[172 µM]	?
O=C(Nc1cccc(C(F)(F)F)c1)N[C@H]1CO[C@H]2[C@@H]1OC[C@@H]2n1nnnc1Oc1ccc(-n2ccnc2)cc1	?	i	31.6µM*	22.4µM*
O=C1CC2(CCN(C(=O)C3CCN(C(=O)C4CCCC4)CC3)CC2)Oc2ccccc2N1	.	.	?	-0.8%
